We go through 103 compounds from ChEMBL document CHEMBL4513216, “Probing the Open Global Health Chemical Diversity Library for Multistage-Active Starting Points for Next-Generation Antimalarials” (ACS Infect Dis, 2020).

In all, about 65,000 compounds went through this assay and about 2,100 (3.2%) showed an effect of 50% or more. The median lay at about -52%. Shown is part of a subset that was picked to be rich in strong results.

This experiment has as its system Plasmodium falciparum. The experiment in a line: Screen against P. falciparum Asexual Blood Stage (ABS), at 5uM. Format: functional, Dd2. Conditions: tested at 5 uM.
With `COc1ccc(NC(=O)Cn2nc(C)c(C)cc2=O)cc1`, the INHIBITION was 25.5%.
On to `O=C(CC1CC1)N[C@@H]1CN(C(=O)c2ccoc2)C[C@@H]2CCCO[C@@H]21`, for which the INHIBITION is on record as -102%.
As for `NC(=O)C(NC1CCN(CC2CCCCC2)CC1)c1ccccc1` (stereo not drawn), the INHIBITION was -75%.
As to `CCC(NC(N)=O)c1ccccc1OCC(=O)N1CCCC1` (stereo not drawn), the INHIBITION amounted to -37.9%.
As to `Cn1nc(CN2CCCC2)c2c1CN(CC1CC1)CC2`, the INHIBITION is -16.8%.
Consider `COc1cc(CCC(=O)N2CCC(c3cc4ncccc4[nH]3)CC2)on1`, for which the INHIBITION is on record as -0.239%.
As to `COCCN(Cc1cnn(C)c1)c1nc2c(s1)c(C)nn2C`, the INHIBITION was determined as -50.7%.
Turning to `Cc1cc(C)cc(OCCN(C)C2CCOC2=O)c1` (stereo not drawn), the INHIBITION is -68.2%.
Turning to `Cc1cnn(CCNCc2csc(-c3ccccc3)n2)c1`, the INHIBITION is 66.6%.
Regarding `Cc1cc2c(cc1Cl)C=CC1(CCN(C(=O)N3CCOCC3)CC1)O2`, the INHIBITION was -24%.
On to `COc1cc(N2CCC3(CC2)CN(CCO)c2ccccc23)ncn1`, for which the INHIBITION was 47.1%.
The value for `CN(C)c1cc(C(=O)N2CCCC2)ccn1` was 55.6%.
For the compound `Cc1cnn(CCNCc2ccccc2OCc2ccncc2)c1`, the INHIBITION is 40.5%.
The figure for `O=C(c1cscn1)N1CCC[C@]2(C[C@H](OCC3CC3)CO2)C1` is -132%; for `COCCN1CCC2(CC1)CCN(Cc1ccccn1)CC2` it is 52.2%.
With `O=C(NC1CCN(CC2CC2)C1)N1CCC(OC2CCCCC2)CC1` (stereo not drawn), the INHIBITION turned out to be 55%.
The figure for `CC(=O)N1CCC2(CC1)CN(C(=O)c1cccnc1)c1ccc(F)cc12` is -31.7%.
The value for `CCOCCC1(C(=O)N2CCCC(c3ncc[nH]3)C2)CCCC1` (stereo not drawn) was -71.1%; that for `Cn1nc(CNC(=O)c2ccc3nsnc3c2)c2c1CCOC2` was -37.5%.
On to `c1cc(CN2CCCC2)cc(-n2ccnc2-c2ccncc2)c1`, for which the INHIBITION turned out to be 6.67%.
`O=C1CC(c2ccc(F)cc2)c2cnn(C3CCCC3)c2N1` (stereo not drawn): the INHIBITION is given as -115%.
Take `CC(=O)N1C[C@H](NS(=O)(=O)Cc2cccc(Cl)c2)[C@@H](C(C)C)C1`: the INHIBITION was -62.4%.
Turning to `Cc1ccc(CN2CCC3(CCC3NC(=O)c3ccn(C)c3)CC2)s1` (stereo not drawn), the INHIBITION is 55.9%.
On to `COCCN1Cc2ccccc2C2(CCN(C(=O)c3ccco3)CC2)C1`, for which the INHIBITION is given as -50.4%.
Take `CC(Cn1cccn1)NCc1nc(-c2cccnc2)no1` (stereo not drawn): the INHIBITION was -56%.
Regarding `COc1ccc(CN2CCCC(Nc3cccc(F)c3)C2)cc1O` (stereo not drawn), the INHIBITION is recorded as 63.3%.
On to `CCn1c(C)cc(C(=O)N2CCC(NC(=O)c3ccc(C)o3)CC2)c1C`, for which the INHIBITION is given as -31.2%.
`Cc1noc(C)c1-c1n[nH]c2c1CN(S(=O)(=O)c1cccs1)CC2`: the INHIBITION was -24.2%.
Turning to `CN(Cc1ccccc1)CC1CC2(CO1)CN(c1nncs1)C2` (stereo not drawn), the INHIBITION was -0.698%.
For the compound `Cc1cnc(-n2cnnc2)c(-c2cccc3c2CCNC3)c1`, the INHIBITION was -35%.
The figure for `CCN1CCN2CCCN(S(=O)(=O)c3ccc(S(C)(=O)=O)cc3)C2C1=O` (stereo not drawn) is 20.7%; for `CC(C)N(C)[C@@H]1CCN(Cc2ccoc2)[C@H]1Cc1ccccc1` it is 13.7%; for `CCc1cc(N2CCCNCC2)n2nc(C)c(C)c2n1` it is 54.5%.
Consider `Fc1cccc(-c2nnn3c2COC(CNCc2ccsc2)C3)c1` (stereo not drawn), for which the INHIBITION is on record as -82.8%.
For the compound `Cc1ccc(C(C)N(C)Cc2nc3c(cnn3C)c(=O)[nH]2)s1` (stereo not drawn), the INHIBITION is reported as 50%.
As for `O=C(NCC(=O)N1CCCc2ccccc21)c1c(O)cc(F)cc1F`, the INHIBITION is -115%.
Regarding `O=C(CCCc1cccs1)N1CCC(N2CCNC2=O)CC1`, the INHIBITION is given as -185%.
With `Cc1nc(C)c(C(=O)NCCn2nc3ccccn3c2=O)s1`, the INHIBITION was determined as -42%.
As to `CCN1CC(CN(C)Cc2nc(-c3cccc(C)c3)oc2C)CC1=O` (stereo not drawn), the INHIBITION is recorded as -142%.
With `CN1CCN(C(=O)[C@H]2C[C@@H]3CCN(c4ncc(F)cn4)C[C@@H]3O2)CC1`, the INHIBITION came out at -116%.
The value for `Cc1cc(F)ccc1C(=O)N1C[C@@H]2COC[C@]2(CN(C)C)C1` was -31.2%; that for `Cn1cnc2c1CCN(Cc1csc(-c3ccccc3F)n1)C2` was -58%; that for `Clc1ccc(C2(NCc3noc(C4CC4)n3)CCCC2)cc1` was 68.5%.
The value for `Cc1ccccc1C(C(=O)NCCSC(F)(F)F)N(C)C` (stereo not drawn) was 46.1%.
As for `CS(=O)(=O)N1CC2(CCN(C(=O)c3ccncc3)CC2)c2ccccc21`, the INHIBITION is given as -67.5%.
For `Cc1cc2ccccc2n1CCC(=O)NCc1ncc[nH]1`, the INHIBITION is -0.748%.
`CCn1ccnc1CN1CCCN(C(=O)c2ccnc(C)n2)CC1`: the INHIBITION is on record as -61.7%.
The figure for `Cc1ccc(S(=O)(=O)N2CCC(O)(CN(C)C)C2)cc1` (stereo not drawn) is 52%.
Regarding `O=C(CC1C=CCC1)Nc1ncn(CC(=O)N2CCCCCC2)n1` (stereo not drawn), the INHIBITION is listed as 23.2%.
In the case of `CC(=O)Nc1ccc(C(=O)N(C)Cc2ccc(F)cc2F)s1`, the INHIBITION is -10.9%.
Take `CC(C)c1n[nH]c(C2CN(C(=O)Cn3ccccc3=O)CCO2)n1` (stereo not drawn): the INHIBITION is recorded as -40.5%.
The value for `CC(C)(C)NC(=O)N1CCC(Oc2ccc(C(F)(F)F)cn2)CC1` was -12%.
In the case of `CCOc1nnc(CN2CCN(CCOC)CC2)s1`, the INHIBITION is listed as -108%.
The figure for `Cc1cc(C)cc(N2CCN(C(=O)CCN3C[C@H]4CC[C@@H]3C4)CC2=O)c1` is 62.1%; for `Cc1cc2c(N3CCC(N(C)CCc4cnn(C)c4)CC3)ncnc2s1` it is -30.9%; for `CN1C(=O)CN(C(=O)c2ccc(=O)n(C)c2)c2ccccc21` it is -50.5%.
With `CS(=O)(=O)N1C[C@@H]2COC[C@]2(CN2CCOCC2)C1`, the INHIBITION is given as -107%.
Regarding `CN(C)C(=O)CN1CCCCC1c1nc(N)ncc1-c1ccccc1` (stereo not drawn), the INHIBITION is -40.8%.
Turning to `COc1ccccc1S(=O)(=O)N1CCC2(CC1)[C@H](O)C[C@@H]2O`, the INHIBITION was -62.3%.
The figure for `CC(C)c1cccc(S(=O)(=O)NCCCN2CCC(O)CC2)c1` is 34.2%; for `CN1CCCC1CNC(=O)CCCOc1ccc(F)cc1` (stereo not drawn) it is 48.7%.
The figure for `N#Cc1ccnc(NCc2cc3n(n2)CCCN(C(=O)C2CCC2)C3)c1` is -89.1%; for `CCCn1nc2c(cc1=O)CN(c1ncnc3sccc13)CC2` it is -82.2%; for `COc1ccc(C(=O)C2CCCN(c3cc(C#N)ccn3)C2)cc1F` (stereo not drawn) it is -126%.
As to `Cc1nccn1[C@@H]1CC[C@@H](N(C)S(=O)(=O)c2cccc(F)c2)[C@H]1O`, the INHIBITION is -107%.
Turning to `c1ccc(CN2CCCn3nnc(Cn4cccc4)c3C2)nc1`, the INHIBITION is on record as -33.7%.
As for `COc1cc(C(=O)N2CC3(CCNCC3)c3cc(Cl)ccc32)ccn1`, the INHIBITION was 65.4%.
As to `COCCN(Cc1ccccn1)Cc1sccc1C`, the INHIBITION is listed as -158%.
As for `CN1CC(=O)N(c2ccccc2)Cc2c(NC3CC3)ncnc21`, the INHIBITION was -97.2%.
The value for `CCC(CC)C(=O)Nc1ccc2oc(=O)n(CCN(C)C)c2c1` was 25.5%; that for `CN(C)c1nc2c(c(N3CCC4(CC3)CNC(=O)C4)n1)CCCC2` was -6.41%; that for `CC(C)CNC(=O)c1nc(COc2ccc3c(c2)OCO3)no1` was -58.7%.
The figure for `CC(=O)N1CCOC2(CCCN(C(=O)CCN3CCCCC3)C2)C1` (stereo not drawn) is 56%.
`Cc1cccc2nc(CNCc3cccc4c3OCCCO4)cn12`: the INHIBITION is listed as 47.8%.
For the compound `CC(C)[C@H](N)CC(=O)Nc1nc(-c2cnc(N3CCOCC3)nc2)cs1`, the INHIBITION was found to be -62.3%.
The value for `c1cnnc(N2CCCC(NCc3nc(-c4ccco4)no3)C2)c1` (stereo not drawn) was -78.3%.
The figure for `c1cnn(CCC2CCCCN2Cc2cnc(C3CCCCC3)nc2)c1` (stereo not drawn) is -9.85%; for `CCn1ncc(-c2cc(C(F)(F)F)nc(N3CCC(N)CC3)n2)c1C` it is 65.2%; for `O=C(Cc1ccc2c(c1)CCO2)N1CCCC1c1noc(C2CC2)n1` (stereo not drawn) it is -67.5%.
As to `Cc1cc(N2C[C@H](C3CC3)[C@@H](N)C2)nc(N2CCCCC2)n1`, the INHIBITION is reported as 56.4%.
With `COc1cc(CNCCc2cc(F)cc3c2OCOC3)cc(OC)c1`, the INHIBITION was 31.1%.
The figure for `O=C1NCC2(CCCN(Cc3ccccc3F)C2)Oc2ccccc21` (stereo not drawn) is -20.4%.
The value for `CCn1ccnc1CN1CCN(C(C)C(=O)NC2CCCC2)CC1` (stereo not drawn) was 51%.
Consider `CN(C)S(=O)(=O)N1CC[C@]2(O)CCN(CCCc3cccnc3)C[C@@H]2C1`, for which the INHIBITION is -62.2%.
`Cc1cnc(CN2CCOC(Cn3nc(C)cc3C)C2)cn1` (stereo not drawn): the INHIBITION was -20.8%.
Take `CC(C)Oc1cccc(CN2CCC(C(C)N3CCOCC3)CC2)c1` (stereo not drawn): the INHIBITION came to 55.8%.
As for `CC(=O)c1cccc(OCC(=O)NS(=O)(=O)c2ccc(Br)s2)c1`, the INHIBITION was -85.3%.
Regarding `Cc1ccc(S(=O)(=O)N2Cc3c(CN(C)C)nn(C)c3C2)cc1`, the INHIBITION is 42.8%.
On to `O=C(NCC1CCS(=O)(=O)C1)N1CCN(c2cnccn2)CC1` (stereo not drawn), for which the INHIBITION is on record as -123%.
In the case of `COc1ccnc(N(C)Cc2csc(C)n2)n1`, the INHIBITION is given as -49.6%.
`Cc1nc(N2CCC3(CCOC3)C2)c2cc[nH]c2n1` (stereo not drawn): the INHIBITION is on record as -21.2%.
The figure for `CNc1nc(C(=O)N2CCN(c3ccc(Cl)c(Cl)c3)CC2)cs1` is -3.09%; for `COc1ccccc1CN1CCCCC1c1n[nH]cc1-c1cc(C)no1` (stereo not drawn) it is 66.4%.
Take `Cc1nc(CCCNC(=O)Nc2ccc(F)cc2F)n[nH]1`: the INHIBITION is -12.9%.
In the case of `CC(C)c1nnc2n1CCN(Cc1ncc(-c3ccccc3)o1)C2`, the INHIBITION was 62%.
The figure for `O=S(=O)(c1ccc(-c2cnco2)cc1)N1CCCC2(CCNCC2)CC1` is 8.22%; for `COc1ccccc1CCN1CCCC(CN(C)Cc2c[nH]c(C)n2)C1` (stereo not drawn) it is 67.4%.
Take `COCC1c2nnn(C)c2CCN1C(=O)CCc1cccc(OC)c1` (stereo not drawn): the INHIBITION is listed as -85.3%.
Take `COc1cccc(CC(=O)N2CCCC2c2nc(C)c(C)c(O)n2)c1` (stereo not drawn): the INHIBITION is listed as -102%.
With `COc1ccc(-c2ccnc(C3CCNCC3)c2)cc1`, the INHIBITION is on record as 30.9%.
Consider `O=C(CCN1CCCC(CC2CC2)(C(=O)O)C1)NC1CCCC1` (stereo not drawn), for which the INHIBITION was -79.9%.
`Cc1ccc2c(c1)OCCCC2NC1CCN(C)CC1` (stereo not drawn): the INHIBITION came out at 50.3%.
The value for `Cc1ncsc1CN1C[C@H](NC(=O)C2CCOCC2)[C@@H](C(C)C)C1` was -21.1%.
